Compounds with a hit are over-represented: about 19% of the library has one in this group of screens.
HT1080 IDH1KD tx – toxicity to HT-1080 IDH1 knockdown cells (counter line). actives 2% (n = 360,000). Potency, µM (top dose mostly 46.1 µM), without a hit: at the highest dose activity, negative = toxicity, hits mostly cytotoxic. AID 686971. HT-1080 IDH1 knockdown viability, ATP luminescence, 48 h;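 also: potency is read from the fitted curve at half-maximal effect; 0% = DMSO wells and -100% = cell-free medium wells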
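After a 2 h attachment period, IDH1KD HT-1080 cells took pin-transferred compound for 48 h at 37 °C; ATP-based luminescence after 10 min room-temperature reagent incubation reported viability.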
DT40 TDP1 no CPT – qHTS for Inhibitors of human tyrosyl-DNA phosphodiesterase 1 (TDP1): qHTS in cells in absence of CPT; DT40 Tdp1-/- hTDP1 cells, no CPT, ATP luminescence, 48 h; Potency, µM (doses to about 46.2 µM), for inactives: at the top dose activity change, negative = growth inhibition, most hits filed as inhibitors; actives 15% (n = 420,000); also: potency is read from the fitted curve at half-maximal effect; nearly all actives have a fitted effect of over 55% in size
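Chicken DT40 Tdp1-/- cells stably complemented with human TDP1 were seeded at 400 cells/well with DMSO in place of 20 nM camptothecin. After compound pinning, cells grew at least 48 hr at 37 °C; viability read by CellTiter-Glo luminescence.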
ELG1 DNA repair – blocks ELG1-dependent DNA repair in HEK293T cells; HEK293T ELG1-luciferase reporter, luminescence, 16 h; DNA damage induced by 5-fluorouridine; Potency, µM (top dose mostly 46.1 µM), for the others: at the top dose activity change, negative = inhibition, actives largely listed as inhibitors; actives 2.3% (n = 330,000); AID 504467; also: potency is read from the fitted curve at half-maximal effect; nearly all actives have a fitted effect of over 55% in size
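DMSO vehicle served as the neutral condition. Each well held 2,000 cells given 5-fluorouridine plus compound; after 16 hr at 37 °C/5% CO2, ONE-Glo was added and luciferase measured 30 min later.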
IL1B secr inh – inflammasome signaling inhibition, IL-1 beta readout; THP-1 LPS/ATP IL-1B secretion, AlphaLISA, 16 h; active compounds read low; activity change, % at 57.5 µM; actives 4.7% (n = 360,000); AID 743279; in the data active = activity change below about -50%; inconclusive = mostly about -30% to -49%
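THP-1 cells pretreated 1 hr with compounds (up to 57.5 uM final), then stimulated with LPS (250 ng/mL final) plus ATP (1.25 mM final); secreted IL-1B measured by AlphaLISA after 16 hr, decreased signal indicating inhibition.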
HT1080-NT tox – kills 2HG-producing HT-1080-NT fibrosarcoma cells. actives 1.6% (n = 360,000). HT-1080-NT fibrosarcoma viability, CellTiter-Glo ATP luminescence, 48 h. AID 686970. Potency, µM (highest dose often 46.1 µM), for the others: top-dose activity, negative = less viability, hits mostly cytotoxic;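 also: NT is the 2HG producing partner of a matched IDH1 knockdown line; potency is read from the fitted curve at half-maximal effect; 0% = DMSO-treated cells and -100% = media-only wells without cells; nearly all actives have a fitted effect of over 55% in size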
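Toxicity toward the 2HG-producing NT line was scored as %Activity, normalised to DMSO and no-cell wells, from CellTiter-Glo luminescence after 48 hours' treatment.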
TDP1 cell CPT – DT40-hTDP1 cell growth loss with CPT; chicken DT40 Tdp1-/-;hTDP1 cells + 20 nM CPT, ATP luminescence, 48 h; Potency, µM (series often up to 46.2 µM), without a hit: at the highest dose activity change, negative = growth inhibition, most hits filed as inhibitors; actives 12% (n = 420,000); AID 686979; also: potency is read from the fitted curve at half-maximal effect; nearly all actives have a fitted effect of over 55% in size
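Chicken DT40 Tdp1-/- cells complemented with human TDP1, 400 cells/well, exposed to compounds plus 20 nM camptothecin for at least 48 h at 37 C; viability read as ATP content by CellTiter-Glo luminescence.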
An asterisk follows results filed as active; ? = inconclusive; · = no result given; [ ] = remark or other dose. Unless noted, calls follow the shape of the dose curve; as a rule, active = well fitted curve in the direction sought with a large enough effect; inconclusive = small, poorly fitted or top-dose-only effect, or another doubt; inactive = no such curve, though single readings can be large; an effect the other way counts as inactive or inconclusive. Unless noted, % is scaled to controls: 0 for no effect and ±100 for the full control effect.

SMILES	HT1080 IDH1KD tx	DT40 TDP1 no CPT	ELG1 DNA repair	IL1B secr inh	HT1080-NT tox	TDP1 cell CPT
Cc1oc(-c2ccccc2Cl)nc1CS(=O)(=O)CC(=O)NC(C)CCc1ccccc1 (stereo not drawn)	·	?	·	·	·	16µM*
O=S(=O)(Nc1ccc(O)c2ccccc12)c1ccc(F)cc1	-16%	9.2µM*	·	16	-17%	12µM*
C=C(C)c1cccc(C(C)(C)NC(=O)N2CCCC(C)C2)c1 (stereo not drawn)	-7%	?	3%	13	-7%	23µM*
CCOC(=O)c1c(NC(=O)c2ccccc2N(C)S(=O)(=O)c2ccccc2)sc2c1CCCC2	9.2µM*	21µM*	?	-9	?	?
CSc1ncc2[nH]c(C(O)c3ccccc3)nc2n1 (stereo not drawn)	-7%	10µM*	·	34	?	9.2µM*
COc1cc(NC(=O)C2=C(N3CCOCC3)/C(=C/c3ccc(Cl)cc3)CC2)cc(OC)c1OC	-21%	7.3µM*	16µM*	8	-26%	6.5µM*
Cc1n[nH]c(C)c1CCCCOc1ccccc1[N+](=O)[O-]	-15%	?	1%	-13	-4%	21µM*
CC1=CC(C)(C)NC(=S)N1c1ccc(Cl)cc1	2%	?	·	-14	-11%	-22%
COc1cc(C(=O)Nc2nnc(Cc3ccccc3)s2)cc(OC)c1OC	10µM*	?	?	10	?	-28%
C=CCc1cc(C(=O)N2CCCCC2)ccc1O	-2%	?	?	-2	0%	?
CCOC(CCNC(=O)c1cn(C)c(=O)c2c1c1ccccc1n2C)OCC	8%	?	3%	17	3%	?
COCCn1c(SCC(=O)Nc2c(C)n(C)n(-c3ccccc3)c2=O)nnc1-c1ccncc1	3%	7%	23%	18	4%	14%
Cc1ccccc1NC(=O)CCCSc1nc2ccccc2s1	1%	?	16%	6	-4%	?
CCOC(=O)N(O)c1ccc(C=Cc2ccccc2)cc1	0%	15µM*	·	?	3%	12µM*
CC1CCC(Nc2nc3c(-c4ccc(Cl)cc4)nnn3c3ccccc23)CC1 (stereo not drawn)	·	-19%	·	·	·	1%
N#Cc1ccc2nc3c(nc2c1)CCCC3	-13%	-19%	-6%	-7	23%	-9%
Cc1ccc(CNCC(O)(c2ccccc2)c2ccccc2)cc1	-11%	21µM*	-22%	-11	-6%	?
O=C(c1ccco1)N1N=C(c2ccco2)CC1c1ccc(Cl)cc1Cl (stereo not drawn)	?	?	15%	2	?	?
O=C(c1cccc([N+](=O)[O-])c1)N1CCN(c2ccc(N3CCOCC3)nn2)CC1	23%	-4%	7%	14	10%	6%
Cc1ccc(C)c(S(=O)(=O)N2CCCC2CNC(=O)C(=O)NCc2ccccc2C)c1 (stereo not drawn)	-16%	?	15µM*	-17	-21%	?
CN(C)c1ccc(/C=N/OC(=O)Nc2ccccc2Cl)cc1	-6%	15µM*	?	-18	0%	8.2µM*
Cc1cc(C)c(Nc2ncnc3c2cnn3C)c(C)c1	·	16µM*	·	·	·	21µM*
CCN(C(=O)CSc1nc(-c2ccc(C(C)C)cc2)no1)c1ccccc1	·	?	·	·	·	15µM*
Cc1c(Cc2ccccc2)sc(NC(=O)Cc2ccccc2)c1C(N)=O	?	?	·	-19	?	?
O=S(=O)(c1ccc(-c2csc(-c3cccnc3)n2)cc1)N1CCOCC1	0%	?	?	-14	0%	-13%
SMILES	HT1080 IDH1KD tx	DT40 TDP1 no CPT	ELG1 DNA repair	IL1B secr inh	HT1080-NT tox	TDP1 cell CPT
C/C(=N\NC(=O)c1ccc(NS(=O)(=O)c2cccs2)cc1)c1ccc2c(c1)OCO2	-7%	?	11%	-7	-6%	?
Cc1nn(-c2ccccc2)c(Cl)c1C(=O)OCC(=O)N(C)c1c(N)n(Cc2ccccc2)c(=O)[nH]c1=O	10%	-16%	1%	10	3%	5%
Cc1c(C(=O)Oc2cccc3cccnc23)cccc1[N+](=O)[O-]	?	?	-10%	-66*	?	?
COCCCNC(=O)C1CCN(C(=O)c2cc3sccc3n2Cc2ccc(F)cc2)CC1	-5%	?	?	26	2%	?
Cc1ccccc1NS(=O)(=O)c1ccc(C(=O)NCC2(N3CCOCC3)CCCCC2)cc1	8%	?	·	-4	-1%	?
O=C(CSc1nnc(-c2ccco2)o1)N1c2ccccc2CCc2ccccc21	-1%	23µM*	12µM*	-62*	-26%	?
COC(=O)C1(C(=O)OC)C[C@H](/C=C/c2ccccc2)N(Cc2ccccc2OC)[C@@H]1c1cccc(Br)c1	-12%	?	·	3	-8%	?
COc1cccc(OCc2cc(C(=O)N(Cc3nccn3C)C(C)C)no2)c1	-4%	-5%	0%	11	1%	-8%
CCC(C)C(=O)C(=O)N1CCC(n2nccc2NC(=O)CCOc2ccccc2)CC1 (stereo not drawn)	1%	?	·	-5	3%	-26%
Cc1ccc(CNC(=O)CN(C)S(=O)(=O)c2ccc(Br)s2)cc1	·	?	·	·	·	-14%
Cc1ccc(Nc2cccccc2=O)cc1	29µM*	?	?	-21	-4%	21µM*
CCOC(=O)c1cc(=O)nc(N)s1	0%	-5%	·	?	-10%	-25%
CCOc1ccccc1NC(=O)c1sc2nc3n(c(=O)c2c1C)CCCCC3	·	-25%	·	·	·	-11%
O=C(O)c1cccc(S(=O)(=O)N(Cc2ccccc2)c2cccc(C(F)(F)F)c2)c1	2%	-24%	-13%	-13	?	4%
COCCNc1nc(NCCOc2ccccc2Cl)c2sccc2n1	?	16µM*	·	-23	?	13µM*
Cc1cc(C)nc(N(C#N)CCOc2ccccc2)n1	-3%	?	·	?	2%	?
